Screening results from PubChem BioAssay.
Rab9 prom act: qHTS Assay for Rab9 Promoter Activators; Huh7 Rab9 promoter-luciferase reporter, luminescence, 24 h; Potency, µM (series often up to 9.22 µM), inactives show at the top dose activation, negative = inhibition, most hits filed as activators; hit rate 2.8% among 320,000; AID 485297, 2010; further: % of control where 0% means no effect; nearly all actives have a fitted effect of over 60% in size
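Luminescence read-out: Huh7 cells stably expressing Rab9-luciferase, treated 24 h with compound at 37 °C, then lysed with luciferase reagent for 10 min at ambient before reading.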
ELG1 DNA repair: qHTS screen for small molecules that inhibit ELG1-dependent DNA repair in human embryonic kidney (HEK293T) cells expressing luciferase-tagged ELG1; HEK293T ELG1-luciferase reporter, luminescence, 16 h; DNA damage induced by 5-fluorouridine; Potency, µM (titrated, usually from 46.1 µM), for inactives: at the top dose activity change, negative = inhibition, usual class: inhibitors; hit rate 2.3% among 330,000; AID 504467, 2011; further: on the % scale 0 is the no-effect control and ±100 the full control effect; nearly all actives have a fitted effect of over 55% in size
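Luminescence from the luciferase reporter, measured 30 min after ONE-Glo reagent at room temperature, was the read-out. Beforehand, 2,000 cells per well were exposed for 16 hr at 37 °C to 5-fluorouridine together with compound or vehicle.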
FLuc counter: qHTS profiling assay for firefly luciferase inhibitor/activator using purifed enzyme and Km concentrations of substrates (counterscreen for miR-21 project) | Potency, µM (doses to about 57.5 µM), without a hit: at the highest dose activity change, negative = inhibition, hits mostly inhibitors | Luciferin 4-monooxygenase (Photinus pyralis), P08659 | purified FLuc, Km substrates, luminescence inhibition | hit rate 6.9% among 360,000;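 further: plate controls were vehicle for no effect and reference inhibitor for full effect; nearly all actives have a fitted effect of over 55% in size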
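Purified P. pyralis luciferase, 10 nM final, with Km-level 10 uM D-luciferin and 10 uM ATP in 50 mM Tris acetate pH 7.5, 10 mM Mg acetate, 0.01% Tween-20, 0.05% BSA; 6-point qHTS titration about 60 µM downward; luminescence read.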
ELG1 genotoxic: qHTS screen for small molecules that induce genotoxicity in human embryonic kidney (HEK293T) cells expressing luciferase-tagged ELG1; Potency, µM (top dose mostly 46 µM), for inactives: at the highest dose activity change, positive = activation, actives largely listed as activators; HEK293T ELG1-luciferase reporter, luminescence, 16 h; AID 504466, 2011; hit rate 1.3% among 330,000; further: % of control where 0% means no effect; nearly all actives have a fitted effect of over 60% in size
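DMSO vehicle served as control against compound-treated ELG1-luciferase HEK293T cells; exposure lasted 16 hr at 37 °C and 5% CO2, followed by ONE-Glo luminescence detection after 30 min.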
NPC1 promoter act: qHTS Assay for NPC1 Promoter Activators; Huh7 NPC1 promoter luciferase reporter, 24 h; Potency, µM (series often up to 9.22 µM), for the others: top-dose activation, hits mostly activators; hit rate 2.4% among 320,000; AID 485313, 2010; further: % of control where 0% means no effect; nearly all actives have a fitted effect of over 60% in size
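In 1536-well qHTS, Huh7 cells harboring an NPC1 promoter–luciferase construct received compound for 24 h; activation was quantified by luminescence following luciferase reagent addition.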
SMN2 splice enh: qHTS Assay for Enhancers of SMN2 Splice Variant Expression | HEK293 SMN2-luciferase splicing reporter, luminescence, 30-36 h | Potency, µM (top dose mostly 46.1 µM), inactives show top-dose activity change, positive = activation, hits mostly activators | hit rate 2.8% among 210,000 | AID 1458, 2008; further: % of control where 0% means no effect; nearly all actives have a fitted effect of over 55% in size
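HEK293 cells carry an SMN2 […]–luciferase reporter in which exon 7 inclusion puts luciferase in frame. Cells were plated 10-12 h before compound addition, then incubated 30-36 h at 37C. ONE-Glo luminescence was read; sodium butyrate at 4.5 mM final served as control.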
ELG1 FLuc counter: qHTS screen for small molecules that inhibit ELG1-dependent DNA repair: Hit Confirmation in Cell-Based Luciferin Assay | hit rate 3% among 350 | shares compounds with ELG1 DNA repair | cell-free firefly luciferase luminescence counter-screen, ViewLux | Potency, µM (highest dose often 46.1 µM), for inactives: at the highest dose activity change, negative = inhibition, actives largely listed as inhibitors | AID 624247, 2012; further: on the % scale 0 is the no-effect control and ±100 the full control effect
ELG1 Luc conf: HTS assay for small molecules that inhibit ELG1-dependent DNA repair in human embryonic kidney (HEK293T) cells expressing luciferase-tagged ELG1: Hit Confirmation. hit rate 68% among 670. HEK293T ELG1-luciferase levels, luminescence; cells co-treated with 5-fluorouridine. shares compounds with ELG1 DNA repair. AID 624248, 2012. Potency, µM (titrated, usually from 46.1 µM), without a hit: at the top dose activity change, negative = inhibition, hits mostly inhibitors; further: on the % scale 0 is the no-effect control and ±100 the full control effect; nearly all actives have a fitted effect of over 55% in size
Target sequence (Q96QE3 whole entry, looked up): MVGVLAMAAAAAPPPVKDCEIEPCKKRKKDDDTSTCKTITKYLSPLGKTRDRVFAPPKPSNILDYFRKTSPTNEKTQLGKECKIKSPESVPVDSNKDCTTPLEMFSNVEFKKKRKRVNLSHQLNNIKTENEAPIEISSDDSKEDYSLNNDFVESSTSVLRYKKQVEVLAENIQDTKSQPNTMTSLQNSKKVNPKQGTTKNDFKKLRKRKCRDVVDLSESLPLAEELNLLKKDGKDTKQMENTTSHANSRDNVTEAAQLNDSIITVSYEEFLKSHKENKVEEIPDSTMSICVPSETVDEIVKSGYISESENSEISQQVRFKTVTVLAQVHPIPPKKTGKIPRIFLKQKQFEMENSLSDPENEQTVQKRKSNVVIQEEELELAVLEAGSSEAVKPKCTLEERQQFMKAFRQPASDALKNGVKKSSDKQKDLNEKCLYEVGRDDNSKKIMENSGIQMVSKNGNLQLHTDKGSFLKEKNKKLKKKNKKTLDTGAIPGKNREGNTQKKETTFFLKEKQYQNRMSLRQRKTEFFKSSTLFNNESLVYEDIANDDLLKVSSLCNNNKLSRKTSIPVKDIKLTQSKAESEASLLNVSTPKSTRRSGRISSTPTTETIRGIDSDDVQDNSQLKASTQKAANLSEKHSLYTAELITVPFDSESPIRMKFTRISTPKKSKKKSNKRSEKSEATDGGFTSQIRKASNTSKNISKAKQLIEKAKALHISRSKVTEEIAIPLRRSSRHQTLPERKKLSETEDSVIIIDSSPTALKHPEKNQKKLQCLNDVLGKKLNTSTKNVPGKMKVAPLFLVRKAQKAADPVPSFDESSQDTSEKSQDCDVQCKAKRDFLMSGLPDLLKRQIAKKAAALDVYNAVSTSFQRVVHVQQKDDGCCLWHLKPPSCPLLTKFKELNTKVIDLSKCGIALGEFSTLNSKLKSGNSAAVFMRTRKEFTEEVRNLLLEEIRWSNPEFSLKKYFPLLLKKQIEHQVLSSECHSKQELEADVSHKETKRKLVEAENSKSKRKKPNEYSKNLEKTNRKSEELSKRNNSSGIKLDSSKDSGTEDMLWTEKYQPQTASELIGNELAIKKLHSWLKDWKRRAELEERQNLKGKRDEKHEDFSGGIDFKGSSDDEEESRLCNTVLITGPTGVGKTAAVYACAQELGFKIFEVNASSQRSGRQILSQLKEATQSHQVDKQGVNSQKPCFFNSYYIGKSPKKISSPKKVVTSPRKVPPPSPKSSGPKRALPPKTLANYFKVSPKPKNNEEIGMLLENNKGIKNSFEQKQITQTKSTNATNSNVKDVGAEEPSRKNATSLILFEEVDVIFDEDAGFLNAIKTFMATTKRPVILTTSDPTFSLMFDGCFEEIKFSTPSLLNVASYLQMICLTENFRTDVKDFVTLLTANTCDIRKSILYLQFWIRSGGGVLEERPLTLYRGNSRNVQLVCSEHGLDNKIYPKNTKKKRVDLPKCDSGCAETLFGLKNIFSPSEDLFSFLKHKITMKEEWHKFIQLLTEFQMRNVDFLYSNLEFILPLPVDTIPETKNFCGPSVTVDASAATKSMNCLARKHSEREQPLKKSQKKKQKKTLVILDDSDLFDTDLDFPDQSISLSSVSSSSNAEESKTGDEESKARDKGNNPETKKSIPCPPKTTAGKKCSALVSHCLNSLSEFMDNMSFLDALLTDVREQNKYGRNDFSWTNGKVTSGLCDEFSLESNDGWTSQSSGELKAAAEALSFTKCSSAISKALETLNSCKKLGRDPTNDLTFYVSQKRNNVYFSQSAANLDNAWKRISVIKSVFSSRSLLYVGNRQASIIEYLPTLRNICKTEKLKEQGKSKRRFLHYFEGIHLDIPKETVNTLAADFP
ELG1 MMS Luc: confirmation of human ELG1 repair inhibitors, MMS stimulated | Potency, µM (highest dose often 46.1 µM), for inactives: at the highest dose activity change, negative = inhibition, usual class: inhibitors | shares compounds with ELG1 DNA repair | HEK293T luciferase-tagged ELG1 level, MMS stimulated | hit rate 53% among 670; further: on the % scale 0 is the no-effect control and ±100 the full control effect; nearly all actives have a fitted effect of over 60% in size
ELG1 5FU viab: qHTS screen for small molecules that inhibit ELG1-dependent DNA repair: Hit Confirmation with 5FU Viability; shares compounds with ELG1 DNA repair; cell viability with 5-FU, ELG1-dependent repair; Potency, µM (doses to about 46.1 µM), for inactives: top-dose activity change, negative = viability loss, usual class: cytotoxic; 670 tested, under 10 active;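 further: ELG1-luc HEK293T cells cotreated with 5-fluorouridine at 10 µM final; viability measured 16 h after compound addition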
ELG1 MMS cell: qHTS screen for small molecules that inhibit ELG1-dependent DNA repair: Hit Confirmation with MMS Viability; Potency, µM (series often up to 46.1 µM), inactives show top-dose activity change, negative = viability loss, usual class: cytotoxic; hit rate 33% among 670; AID 624251, 2012; shares compounds with ELG1 DNA repair; Cell viability with MMS, ELG1-dependent DNA repair;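 further: ELG1-luc HEK293T cells co-treated with 10 µM MMS; viability read 16 h after compound addition; on the % scale 0 is the no-effect control and ±100 the full control effect; nearly all actives have a fitted effect of over 60% in size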
ELG1 unstim viab: qHTS screen for small molecules that inhibit ELG1-dependent DNA repair: Hit Confirmation with Unstimulated Viability Assay; hit rate 8% among 900; shares compounds with ELG1 DNA repair; Potency, µM (titrated, usually from 45.9 µM), inactives show at the highest dose activity change, negative = loss of viability, actives largely listed as cytotoxic; AID 624252, 2012; cell viability counter-screen, unstimulated, luminescence;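 further: compound exposure lasted 16 hours before reading; on the % scale 0 is the no-effect control and ±100 the full control effect; nearly all actives have a fitted effect of over 55% in size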
FLuc enzyme: qHTS screen for small molecules that inhibit ELG1-dependent DNA repair: Hit Confirmation in Biochemical Luciferin Assay | AID 624253, 2012 | Potency, µM (series often up to 57.5 µM), without a hit: at the top dose activity, negative = inhibition, usual class: inhibitors | shares compounds with ELG1 DNA repair | purified firefly luciferase, luminescence counter-screen | hit rate 10% among 350; further: on the % scale 0 is the no-effect control and ±100 the full control effect
* = called active by the depositor; ? = inconclusive; / = not tested or not shown; [ ] = remark or other dose. This is a sample that favours compounds with a hit; in the whole collection about 9.4% have one here. The call rests on the fitted dose curve; in most records, active means well fitted curve in the direction sought with a large enough effect; inconclusive means small, poorly fitted or top-dose-only effect, or another doubt; inactive means no such curve, though single readings can be large; an effect the other way counts as inactive or inconclusive. Potency means the concentration at half of the fitted maximal effect.

SMILES	Rab9 prom act	ELG1 DNA repair	FLuc counter	ELG1 genotoxic	NPC1 promoter act	SMN2 splice enh	ELG1 Luc conf	ELG1 MMS Luc	ELG1 5FU viab	ELG1 MMS cell	ELG1 unstim viab	others
CN1/C(=C\C(=O)C[n+]2ccc3ccccc3c2)C(C)(C)c2ccccc21	-20.7%	1.16µM*	0.3%	-8.4%	-36.9%	-49.4%	?	1.99µM*	-6.2%	2.81µM*	?
CCc1nnc(SCc2nc(-c3ccccc3)oc2C)c2cc3sccc3n12	/	/	-10.6%	/	/	/	/	/	/	/	/
COc1ccc(-c2nn(-c3ccccc3)cc2/C=C/C(=O)N2CCOCC2)cc1OC	-2.0%	1.46µM*	23.9µM*	-1.1%	0.3%	10.7%	1.41µM*	-16.4%	?	-10.5%	?
O=C(C1CCN(S(=O)(=O)Cc2ccccc2)CC1)N1CCN(c2cccc(Cl)c2)CC1	/	/	-0.6%	/	/	/	/	/	/	/	/
O=C(CCCC(=O)N/N=C\c1ccccn1)N/N=C\c1ccccn1	1.0%	3.3%	5.2%	0.5%	-2.9%	/	/	/	/	/	/
Cc1ccc(Cn2ccc(NC(=O)c3nn(C)cc3[N+](=O)[O-])n2)cc1	-0.8%	?	-6.0%	-2.7%	6.8%	-0.3%	?	?	-0.9%	-0.5%	-7.4%
CC(C)Oc1ccc(S(=O)(=O)N2CCOCC2)cc1NC(=O)c1ccc(N2CCCC2=O)cc1	1.0%	-6.8%	4.0%	-6.5%	-6.0%	/	/	/	/	/	/
C(=C\c1c[nH]c2ccccc12)/c1ccc2ccccc2n1	/	/	/	/	/	/	/	/	/	/	?	ELG1 FLuc counter=-38.7%;FLuc enzyme=0.116µM*
c1cncc(-c2nc3ccccc3[nH]2)c1	16.1%	?	?	-1.1%	16.9%	10.0%	/	/	/	/	/
CCc1cccc(NC(=O)Cn2cc(C=O)c3ccccc32)c1	-2.4%	3.66µM*	-4.0%	8.5%	-5.2%	-71.9%	?	2.5µM*	0.9%	2.81µM*	-17.9%
CCOc1ccc(N(C)c2ccc(/C=C3/SC(=S)NC3=O)cc2)cc1	-4.0%	-14.8%	?	-1.9%	-0.4%	/	/	/	/	/	/
O=S(=O)(c1c(Cl)cc(Br)cc1Cl)N1CCN(C(=S)NC2CC2)CC1	/	4.11µM*	/	-2.2%	/	/	3.97µM*	15.8µM*	?	14.1µM*	-12.4%
COc1ccc(-c2nc3nc(C)cc(N4CCN(c5cccc(C(F)(F)F)c5)CC4)n3n2)cc1	/	/	-9.0%	/	/	-2.0%	/	/	/	/	/
Cc1nc2sc3c(NCc4ccco4)ncnc3c2c2c1COC(C)(C)C2	-5.5%	2.59µM*	2.2%	-1.7%	-2.0%	-4.9%	3.54µM*	22.3µM*	?	-11.2%	?	ELG1 FLuc counter=-6.7%;FLuc enzyme=-3.8%
COc1cc2c(C(=O)Nc3ccccc3F)cn(C)c(=O)c2cc1OC	2.7%	4.7%	2.7%	-1.3%	-2.7%	/	17.7µM*	2.6%	?	?	-1.0%	ELG1 FLuc counter=5.8%;FLuc enzyme=4.0%
CCOc1ccc(NC(=O)Cn2nnc(C(=O)NCCc3ccccc3)c2N)cc1	/	/	-0.3%	/	/	-2.4%	/	/	/	/	/
CCN1C(=O)[C@@H]2[C@@H](c3ccc(-c4ccc(Cl)c(Cl)c4)cc3)N3CCC[C@@]3(C(=O)OC)[C@@H]2C1=O	/	2.31µM*	/	-9.3%	/	/	6.28µM*	8.88µM*	?	9.96µM*	?
N#C/C(=C\c1cccnc1)c1ccccn1	19.4%	?	-6.7%	9.2%	1.8%	/	/	/	/	/	4.3%	ELG1 FLuc counter=44.4%;FLuc enzyme=-3.0%
O=C(O)c1cc([N+](=O)[O-])ccc1N1CCC(Cc2ccccc2)CC1	-4.3%	-5.6%	1.1%	3.2%	-1.3%	/	/	/	/	/	/
COc1ccc(NC(=O)N(Cc2ccco2)C2CCN(C(C)=O)CC2)c(OC)c1	/	/	-3.8%	/	/	/	/	/	/	/	/
C=CCn1c(N)c(C(=O)OC(C)CC)c2nc3ccccc3nc21 (centres undefined)	-0.1%	-25.8%	-13.7%	-1.8%	2.0%	-14.5%	/	/	/	/	/
CCC(=O)Nc1ccc(F)c(Cl)c1	-0.1%	6.6%	0.5%	-0.2%	0.4%	-14.0%	/	/	/	/	/
